Screening data: PubChem, National Center for Advancing Translational Sciences (NCATS)
HT1080-NT tox = kills 2HG-producing HT-1080-NT fibrosarcoma cells | HT-1080-NT fibrosarcoma viability, CellTiter-Glo ATP luminescence, 48 h | Potency, µM (doses to about 46.1 µM), without a hit: at the highest dose activity, negative = less viability, usual class: cytotoxic | 360,000 tested, 1.6% active | AID 686970;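 further: NT is the 2HG producing partner of a matched IDH1 knockdown line; 0% = DMSO-treated cells and -100% = media-only wells without cells; nearly all actives have a fitted effect of over 55% in size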
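HT-1080-NT; 750 cells/well; 5% FBS RPMI; 48 h compound, 37 degrees C; CellTiter-Glo luminescence; curve fitting and curve-class assignment.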
TDP1 cell CPT = growth inhibition of DT40 Tdp1-/-;hTDP1 cells with camptothecin (screen for TDP1 inhibitors); chicken DT40 Tdp1-/-;hTDP1 cells + 20 nM CPT, ATP luminescence, 48 h; Potency, µM (top dose mostly 46.2 µM), for inactives: top-dose activity change, negative = growth inhibition, hits mostly inhibitors; 420,000 tested, 12% active; AID 686979; further: nearly all actives have a fitted effect of over 55% in size
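Chicken DT40 Tdp1-/- cells stably complemented with human TDP1 were seeded at 400 cells/well in medium containing 20 nM camptothecin, exposed to pin-transferred compounds, and grown at 37 °C for at least 48 hr. Viability was read as ATP luminescence.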
KB-V1 MDR tox = KB-V1 MDR subline cytotoxicity | KB-V1 MDR cells viability, CellTiter-Glo, 72 h | Potency, µM (highest dose often 46.1 µM), most hits filed as cytotoxic | 400,000 tested, 3.4% active | AID 1347076; further: nearly all actives have a fitted effect of over 60% in size
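Cytotoxicity via CellTiter-Glo luminescence after 72 h compound exposure at 37 degrees C. Cells: drug-selected KB-V1 line, DMEM phenol-red free plus 10% FBS. Compounds tested at multiple concentrations; normalized data fitted to concentration-effect curves.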
KB-3-1 cytotox = KB-3-1 parental cell cytotoxicity; KB-3-1 viability, CellTiter-Glo ATP luminescence, 72 h; Potency, µM (series often up to 46.1 µM), most hits filed as cytotoxic; 400,000 tested, 1.4% active; AID 1347075; further: nearly all actives have a fitted effect of over 60% in size
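72 h, 37 °C compound treatment of KB-3-1 parental cells; CellTiter-Glo added, 10 min, luminescence read. Data corrected against DMSO-only plates and normalized before curve fitting.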
HT1080 IDH1KD tx = HT-1080 IDH1 knockdown cell toxicity (counter line); Potency, µM (highest dose often 46.1 µM), for inactives: at the highest dose activity, negative = toxicity, actives largely listed as cytotoxic; 360,000 tested, 2% active; HT-1080 IDH1 knockdown viability, ATP luminescence, 48 h;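 further: 0% = DMSO wells and -100% = cell-free medium wells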
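% activity derives from luminescence (CellTiter-Glo), normalised to DMSO and no-cell wells. HT-1080-IDH1KD cells, 750/well, had 48 h compound exposure at 37 °C.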
DT40 TDP1 no CPT = qHTS for Inhibitors of human tyrosyl-DNA phosphodiesterase 1 (TDP1): qHTS in cells in absence of CPT; DT40 Tdp1-/- hTDP1 cells, no CPT, ATP luminescence, 48 h; Potency, µM (highest dose often 46.2 µM), inactives show at the highest dose activity change, negative = growth inhibition, hits mostly inhibitors; 420,000 tested, 15% active; AID 686978, 2013; further: nearly all actives have a fitted effect of over 55% in size
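Growth kinetics read by CellTiter-Glo luminescence after ≥48 hr at 37 °C. Cells: DT40 Tdp1-/- stably carrying human TDP1, 400 per well, compound exposure in the absence of CPT (DMSO vehicle).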
Active calls of the source: *; [ ] = another dose, or the depositor's remark. This is a sample that favours compounds with a hit; in the whole collection about 19% have one here. The call rests on the fitted dose curve; in most records, active means well fitted curve in the direction sought with a large enough effect; inconclusive means small, poorly fitted or top-dose-only effect, or another doubt; inactive means no such curve, though single readings can be large; an effect the other way counts as inactive or inconclusive. Unless noted, on the % scale 0 is the no-effect control and ±100 the full control effect; potency means the concentration at half of the fitted maximal effect.

`Cc1cc2ccccc2n1CCNC(=O)c1ccccc1F` gave TDP1 cell CPT inconclusive, KB-V1 MDR tox inactive, KB-3-1 cytotox inactive and DT40 TDP1 no CPT 16.4µM*.
Screening N#C/C(=C\c1ccc(Cl)cc1)c1nc2ncccc2[nH]1 returned HT1080-NT tox inconclusive, TDP1 cell CPT inconclusive, KB-V1 MDR tox 18.4µM*, KB-3-1 cytotox inactive, HT1080 IDH1KD tx -10.4%[9.24 µM] and DT40 TDP1 no CPT inconclusive.
For CCCCc1c(C)c(C#N)c2[nH]c3ccccc3n2c1=O the results were HT1080-NT tox -4.9%, TDP1 cell CPT 23.1µM*, KB-V1 MDR tox inconclusive, KB-3-1 cytotox inconclusive, HT1080 IDH1KD tx -6.8% and DT40 TDP1 no CPT 16.4µM*.
For Cn1c(-c2cccc([N+](=O)[O-])c2)[n+](C)c2ccccc21 the results were HT1080-NT tox -0.9%, TDP1 cell CPT 7.31µM*, KB-V1 MDR tox inactive, KB-3-1 cytotox inactive, HT1080 IDH1KD tx -25.3% and DT40 TDP1 no CPT 3.26µM*.
Screening COc1cccc(N2CCN(C(=O)c3cccn3-c3nnc(N4CCCC4)s3)CC2)c1 returned TDP1 cell CPT inconclusive, KB-V1 MDR tox inactive, KB-3-1 cytotox inactive and DT40 TDP1 no CPT inconclusive.
Screening Cc1nccn1-c1ccc(NC(=O)[C@H]2O[C@@H](n3ccc(N)nc3=O)[C@H](O)[C@@H]2O)cc1 returned HT1080-NT tox 13.1%, TDP1 cell CPT 2.1%, KB-V1 MDR tox inconclusive, KB-3-1 cytotox inactive, HT1080 IDH1KD tx 12.7% and DT40 TDP1 no CPT -17.4%.
Screening COc1ccc(-c2ccc3c(c2)[C@@H]2C[C@H](N(C)C(=O)C(C)(C)C)[C@H]([C@H](C)O)C(=O)N2CC3)cc1 returned HT1080-NT tox -7.2%, TDP1 cell CPT inconclusive, KB-V1 MDR tox inactive, KB-3-1 cytotox inactive, HT1080 IDH1KD tx -0.9% and DT40 TDP1 no CPT inconclusive.
`CC(C)C(=O)Nc1cccc(-c2cnc3ccccc3n2)c1` gave HT1080-NT tox 12.8%, TDP1 cell CPT -17.8%, KB-V1 MDR tox 13µM*, KB-3-1 cytotox inactive, HT1080 IDH1KD tx -4.6% and DT40 TDP1 no CPT -24.4%.
`Cc1nc(CSc2nnc(Nc3cccc(C)c3C)s2)cs1` gave HT1080-NT tox 18.4%, TDP1 cell CPT 0.3%, KB-V1 MDR tox 18.4µM*, KB-3-1 cytotox inactive, HT1080 IDH1KD tx 12.9% and DT40 TDP1 no CPT -10.6%.
Cc1nn(C)c2c1c(C(F)(F)F)cc(=O)n2CC(=O)NCc1ccccc1Cl was read as TDP1 cell CPT inconclusive, KB-V1 MDR tox inactive, KB-3-1 cytotox inactive and DT40 TDP1 no CPT inconclusive.
For COc1cccc(NC(c2nnc(-c3ccccc3)o2)c2ccc(F)cc2Cl)c1 (configuration not stated) the results were TDP1 cell CPT inconclusive, KB-V1 MDR tox inactive, KB-3-1 cytotox inactive and DT40 TDP1 no CPT inconclusive.
Fc1cc(F)c2nc(N3CCCC3)sc2c1 was read as HT1080-NT tox 9.1%, TDP1 cell CPT -5.1%, KB-V1 MDR tox inactive, KB-3-1 cytotox inactive, HT1080 IDH1KD tx 3.8% and DT40 TDP1 no CPT 7.9%.
For COc1cccc(NC(=O)C2CCN(C(=O)N3CC(C)Oc4ccccc43)CC2)c1 (configuration not stated) the results were TDP1 cell CPT inconclusive, KB-V1 MDR tox inactive, KB-3-1 cytotox inactive and DT40 TDP1 no CPT inconclusive.
Screening COc1ccc(NC(=O)c2cc3ccccc3cc2OC)cc1OC returned HT1080-NT tox 2.7%, TDP1 cell CPT inconclusive, KB-V1 MDR tox inactive, KB-3-1 cytotox inactive, HT1080 IDH1KD tx 0.8% and DT40 TDP1 no CPT 18.4µM*.
For COc1cccc(N(C(=O)c2sc(C)nc2C)C(C(=O)NCC2CCCO2)c2ccccc2)c1 (configuration not stated) the results were HT1080-NT tox 3.8%, TDP1 cell CPT 10.8%, KB-V1 MDR tox inconclusive, KB-3-1 cytotox inactive, HT1080 IDH1KD tx 11.5% and DT40 TDP1 no CPT -28.8%.
For COC(=O)c1ccc(N2C(=O)CC(Sc3n[nH]c(C)n3)C2=O)cc1 (configuration not stated) the results were HT1080-NT tox -5.5%, TDP1 cell CPT 2.06µM*, KB-V1 MDR tox inconclusive, KB-3-1 cytotox inactive, HT1080 IDH1KD tx -6.9% and DT40 TDP1 no CPT 5.17µM*.
Cc1ncc2c(c1CNS(=O)(=O)N(C)C)CCN(C(=O)/C=C/c1ccccc1Cl)C2 was read as TDP1 cell CPT 6.0%[9.04 µM] and DT40 TDP1 no CPT inconclusive.
COc1cc2oc(=O)cc(-c3ccc(-c4ccc(F)c(Cl)c4)cc3)c2c(OC)c1OC was read as HT1080-NT tox 0.5%, TDP1 cell CPT 18.4µM*, KB-V1 MDR tox inactive, KB-3-1 cytotox inactive, HT1080 IDH1KD tx 0.0% and DT40 TDP1 no CPT 14.6µM*.
COc1ccc(-n2c(-c3ccco3)nc3c(cnn3-c3ccccc3Cl)c2=O)cc1 was read as TDP1 cell CPT inconclusive, KB-V1 MDR tox inactive, KB-3-1 cytotox inactive and DT40 TDP1 no CPT inconclusive.
For O=C(N/N=C/c1cc(O)ccc1Br)c1cccnc1 the results were HT1080-NT tox inconclusive, TDP1 cell CPT 5.8µM*, KB-V1 MDR tox inactive, KB-3-1 cytotox 20.6µM*, HT1080 IDH1KD tx inconclusive and DT40 TDP1 no CPT 2.91µM*.
For COc1ccccc1N(C(=O)c1snc(C(N)=O)c1N)C(C(=O)NC1CCCCC1)c1cccc(OC)c1OC (configuration not stated) the results were HT1080-NT tox -19.9%, TDP1 cell CPT inconclusive, KB-V1 MDR tox inactive, KB-3-1 cytotox inactive, HT1080 IDH1KD tx -9.3% and DT40 TDP1 no CPT 16.4µM*.
`CCn1c(SCc2ccccc2Cl)nc2nc3c(cc2c1=O)CCCC3` gave HT1080-NT tox -8.4%, TDP1 cell CPT 16.4µM*, KB-V1 MDR tox inactive, KB-3-1 cytotox inconclusive, HT1080 IDH1KD tx -29.2% and DT40 TDP1 no CPT 23.1µM*.
For COc1ccc(-n2cc(-c3ccccc3)c3c(SC(C)C(C)=O)ncnc32)cc1 (configuration not stated) the results were TDP1 cell CPT -10.9%, KB-V1 MDR tox inconclusive, KB-3-1 cytotox inactive and DT40 TDP1 no CPT -9.2%.
`CCc1ccc(NC(=S)N(Cc2ccccc2)Cc2ccccn2)cc1` gave HT1080-NT tox inconclusive, TDP1 cell CPT 11.6µM*, KB-V1 MDR tox inactive, KB-3-1 cytotox inactive, HT1080 IDH1KD tx inconclusive and DT40 TDP1 no CPT 4.61µM*.
